From PubChem
MITF inh: inhibitors of human MITF. actives 0.91% (n = 650,000). AlphaScreen MITF homodimerization, bead proximity signal. inhibition, % at 2.6 µM. AID 1259374; in the data active = inhibition above about 50%;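 also: 0% = vehicle wells with protein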
FBW7 act: human FBW7 E3 ligase activation, primary screen; actives 0.13% (n = 650,000); AID 1259310; AlphaScreen FBW7–phospho-cyclin E peptide binding, activator screen; normalized activity (activation), % at 26.1 µM; Q969H0; in the data active = normalized activity above about 1.9%;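 also: purified mutant Fbw7 with reduced substrate affinity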
TEAD-YAP block: TEAD-YAP interaction inhibition; HEK-TIYL cells, TEAD-Gal4/YAP UAS-luciferase luminescence; actives 1.4% (n = 640,000); inhibition, % at 9.12 µM; in the data active = inhibition above about 32%;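 also: 0% = median of test compound wells and 100% = reference inhibitor wells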
GPR151 activ: activators of human GPR151; Q8TDV0; PathHunter beta-arrestin GPR151 cells, luminescence; activation, % at 11.2 µM; actives 1% (n = 650,000); AID 1508602; in the data active = activation above about 4.9%;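 also: 0% = median of compound wells and 100% = cells with positive control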
Target sequence (Q8TDV0 whole entry, looked up): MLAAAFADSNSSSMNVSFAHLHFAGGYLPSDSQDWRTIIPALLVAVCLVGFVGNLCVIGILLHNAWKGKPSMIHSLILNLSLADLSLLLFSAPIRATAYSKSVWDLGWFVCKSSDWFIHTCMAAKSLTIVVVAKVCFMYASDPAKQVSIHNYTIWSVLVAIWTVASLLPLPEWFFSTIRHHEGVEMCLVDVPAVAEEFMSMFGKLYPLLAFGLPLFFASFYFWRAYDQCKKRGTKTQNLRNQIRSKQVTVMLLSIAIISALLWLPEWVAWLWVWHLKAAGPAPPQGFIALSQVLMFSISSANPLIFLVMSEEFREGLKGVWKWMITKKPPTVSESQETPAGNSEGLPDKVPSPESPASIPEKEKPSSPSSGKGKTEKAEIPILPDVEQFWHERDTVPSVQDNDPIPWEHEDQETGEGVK
GPR151 conf act: confirmation of human GPR151 activators; AID 1508609; activation, % at 11.2 µM; 6,700 tested, under 10 active; GPR151 PathHunter beta-arrestin cells, luminescence, 90 min; % of EA-reagent control over plate median; shares compounds with GPR151 activ;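 active = mean percent activation across replicates above the confirmation screen cutoff of 4.91%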
GPR119 ag: activates human GPR119 in a GPR151 counter-screen; shares compounds with GPR151 activ; GPR119 PathHunter beta-arrestin cells, luminescence, 90 min; 0 = compound-well median, 100 = enzyme-acceptor control; activation, % at 11.2 µM; actives 0.3% (n = 6,700);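 active = mean percent activation in the counterscreen above 29.09%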;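 also: counterscreen on off-target GPR119 to flag nonselective hits from the GPR151 activator screen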
* marks the source's active call; other numbers are inactive results; x = no result shown; ! = not confirmed by another sample. Hits are enriched below; roughly 3.4% of the tested compounds scored in any of these assays.

SMILES	MITF inh	FBW7 act	TEAD-YAP block	GPR151 activ	GPR151 conf act	GPR119 ag
COCC1CCCCN1c1nc2nonc2nc1NCc1cccs1 (centres undefined)	5.0	0.3	-8.9	0.1	x	x
N#Cc1ccc(/C=N/NC(=O)c2ccccc2O)cc1	6.8	-0.1	-13.5	-1.3	x	x
Cc1c(Cl)cccc1NC(=O)CN1CCC(NC(=O)C2CCCCC2)CC1	-3.9	0.0	-9.1	8.4*	1.3	14.3
CCCNC(=O)c1ccnc(NCCCN2CCCC2=O)c1	27.4	0.3	2.8	8.2*	-0.7	-0.4
C=CCNC(=S)Nc1cccc(C(=O)O)c1	-0.1	0.1	-10.6	-0.5	x	x
CCOC(=O)C(N)CSC1CCCCO1 (centres undefined)	35.0	0.1	-5.5	8.2*	-0.2	-1.0
O=C(CCN1C(=O)c2ccccc2C1=O)Nc1cc([N+](=O)[O-])ccc1O	-14.0	0.1	3.0	5.8*	0.4	10.4
Cc1ccc2[nH]c(=O)cc(C(=O)OCC(=O)c3cccc([N+](=O)[O-])c3)c2c1	9.7	0.2	8.1	1.2	x	x
CN(Cc1ccccc1)C(=O)c1ccc2c(=O)n(CCc3ccccc3)c(SCc3cccc([N+](=O)[O-])c3)nc2c1	-5.4	-0.1	0.9	11.5*	-0.5	-16.4
C=CCn1c(SCc2cc3c(cc2Cl)OCO3)nnc1-c1cccnc1	11.4	0.0	1.0	-0.5	x	x
O=C(/C=C/c1c(F)cccc1Cl)NCc1ccncc1	-3.1	-0.2	-2.1	7.2*	-0.8	-16.4
O=C(Nc1ccc2c(c1)OCO2)c1ccnc(NCCN2CCOCC2)c1	7.0	0.4	-17.7	7.1*	-0.1	-7.3
Cc1ccc(OCCN2CCNCC2)c(Br)c1	46.5	-0.2	0.5	-0.6	x	x
CSc1ccc(NC(=O)Nc2c(C)n(-c3ccccc3)c(=O)n2C)cc1	6.9	0.1	8.4	6.5*	0.2	13.9
Cc1ccc(NC(=O)c2cc(-c3ccco3)on2)cc1C	-2.0	-0.1	-67.9	-0.6	x	x
CN1CCN(/N=C/C2=C(O)CC(C)(C)CC2=O)CC1	22.7	0.8	-1.4	8.4*	0.0	4.2
O=S(=O)(NCC(c1cccs1)S(=O)(=O)c1ccc(F)cc1)c1ccccc1 (centres undefined)	-2.6	-0.2	-2.6	0.7	x	x
CCOCCCNC(=S)N1CCN(c2nc(-c3ccc(F)cc3)cs2)CC1	7.4	0.1	32.8*	5.8*	1.3	20.5
C[C@@H]1CC[C@H]2C(=O)O[C@@H](COc3ccc(C(C)(C)C)cc3)CN2[C@@H]1c1ccc(Br)cc1	16.8	-0.1	x	5.4*	-0.6	-9.0
O=C(COC(=O)CN1C(=O)c2cccc([N+](=O)[O-])c2C1=O)OCN1C(=O)c2ccccc2C1=O	34.4	1.0	-12.0	4.9*	-0.1	4.3
Cc1ccc(S(=O)(=O)NCC(=O)NN=C2CCC(C)CC2)cc1 (centres undefined)	-11.8	0.0	-0.9	6.5*	-1.0	-14.7
CN(C)CCCN1C(=O)C(=O)/C(=C(\O)c2ccccc2)C1c1ccncc1 (centres undefined)	7.2	0.0	-7.5	0.6	x	x
COC(=O)c1cc(OC)c(OC)cc1NC(=S)Nc1ccccc1	1.9	-0.2	1.2	-1.7	x	x
N[C@@H]1CONC1=O	-12.1	-0.1	-5.9	6.7*!	0.4	-7.5
COc1cccc(-n2c(SCC(=O)N3CCc4ccccc43)nnc2-c2ccncc2)c1	4.7	0.2	11.3	6.4*	0.3	-0.8
COc1ccc(Cl)cc1C(=O)Nc1c2c(nn1-c1cccc(C)c1)CSC2	-2.9	0.1	4.1	-0.9	x	x
CN(CCC#N)c1ccc(C2C(C#N)=C(N)Oc3c2c(=O)n(C)c(=O)n3C)cc1 (centres undefined)	9.2	-0.1	-9.4	-1.5	x	x
CC(C)N(C(=O)Cn1nc(C(=O)O)c2ccccc2c1=O)C(C)C	3.0	0.1	7.0	-0.7	x	x
N#C/C(=C\c1ccc2c(c1)OCO2)C(=O)Nc1ccccc1Br	1.9	0.4	3.8	-0.1	x	x
CC1(C)C2CCC1(C)C(N=CC1=C(O)c3ccccc3C1=O)C2 (centres undefined)	-16.3	0.4	16.6	-0.7	x	x
